Screens deposited in PubChem by several laboratories.
In the library only some 2.9% were active in any assay of this set; here they are far more common.
sPLA2-III inh: Inhibits HGIII-sPLA2 liposome hydrolysis, primary screen; QFRET BODIPY PC-A2 liposome hydrolysis, fluorescence; inhibition, % at 12.2 µM; actives 0.56% (n = 370,000); AID 743126;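 active = inhibition above mean plus 3 SD of compounds lying within the high and low control bounds, cut at about 19% in these data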;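 also: 0% = median of test compound wells and 100% = no enzyme DMSO wells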
Rtt109 HAT inh: inhibitors of Candida albicans Rtt109/Vps75 histone acetyltransferase; purified Rtt109/Vps75, ThioGlo CoA-SH fluorescence, 4 h; inhibition, % at 34.9 µM; actives 0.16% (n = 330,000);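 active = inhibition of at least 50% in every replicate; inconclusive = best replicate reaches 50% inhibition but some replicates fall short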
Target sequence (Q5AAJ8 whole entry, looked up): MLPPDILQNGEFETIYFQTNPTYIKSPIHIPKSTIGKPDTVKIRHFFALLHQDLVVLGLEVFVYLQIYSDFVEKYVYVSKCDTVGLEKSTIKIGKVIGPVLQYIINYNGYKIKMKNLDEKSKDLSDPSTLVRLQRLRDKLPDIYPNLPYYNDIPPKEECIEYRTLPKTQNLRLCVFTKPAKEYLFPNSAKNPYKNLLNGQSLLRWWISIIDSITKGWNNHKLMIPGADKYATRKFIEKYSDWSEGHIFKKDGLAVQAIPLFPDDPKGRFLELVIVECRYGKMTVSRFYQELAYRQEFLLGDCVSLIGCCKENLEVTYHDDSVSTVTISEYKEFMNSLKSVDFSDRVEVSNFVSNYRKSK
DAGLB inh: blocks human DAGLB lipase activity | AID 504411 | HEK293T DAGLB membrane lysate, EnzChek fluorogenic substrate | actives 0.059% (n = 340,000) | Q8NCG7 | inhibition, % at 5.17 µM; in the data active = inhibition above about 34%;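 also: 0% = enzyme with vehicle and 100% = wells lacking enzyme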
ABHD5-PLIN5 inh: blocks binding of human ABHD5 to perilipin-5. inhibition, % at 4 µM. actives 0.78% (n = 360,000). Split G. princeps luciferase complementation, luminescence, 4 h. AID 602281;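 active = inhibition above the mean inhibition across every tested compound plus 3 SD, cut at about 22% in these data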;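 also: 0% = DMSO only wells and the 100% control is not disclosed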
Myeloid diff 2: myeloid differentiation induction. actives 1% (n = 360,000). AID 624256. calls only at 10 µM. ER-HoxA9 myeloid progenitors, lysozyme-GFP differentiation, flow cytometry;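 active = normalized GFP-positive differentiation at or above the plate's own cutoff, the solvent-only control mean plus 3 SD; inconclusive = no clear call, values can overlap the other calls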;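 also: cells exposed to compound for four days before flow analysis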
Cardio protect: modulators protecting cardiomyocytes from myocardial damage; H9c2 cardiomyocytes, H2O2 injury protection, ATPLite, 2 h; protection from H2O2 cell death, % at 20 µM; actives 0.63% (n = 360,000);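 active = compounds giving at least 50% protection of heart cells from peroxide-induced death in the single-dose screen, raw or plate-pattern-corrected value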;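 also: 0% = DMSO wells with peroxide and 100% = DMSO wells without peroxide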
* = called active by the depositor; i = inactive; ? = inconclusive; . = no result given; + = active, no number.

SMILES | sPLA2-III inh | Rtt109 HAT inh | DAGLB inh | ABHD5-PLIN5 inh | Myeloid diff 2 | Cardio protect
Cc1oc2c(O)c(O)ccc2c(=O)c1-c1cnn(-c2ccccc2)c1 | 3 | . | 28 | 5 | i | 87*
S=c1[nH]nc(CCc2ccccc2)n1-c1ccccc1 | 16 | -11 | 1 | 5 | i | -2
O=C(O)c1ccccc1-c1ccc(/C=C2\SC(=O)N(c3ccccc3)C2=O)o1 | 0 | -1 | 0 | -2 | i | 2
O=C1[C@@H]2Cc3c([nH]c4ccccc34)C(c3ccccc3)N2C(=O)CN1CCO (some centres undefined) | -8 | -8 | 3 | -6 | i | 3
Cc1c(C(=O)O)sc(S(=O)(=O)N2CCN(C(=O)CC(C)c3ccccc3)CC2)c1C(=O)O (centres undefined) | -3 | 4 | -1 | 4 | i | 2
Cc1nn(-c2ccccc2)c(C)c1/C=N/NC(=O)c1cc(-c2cccc3ccccc23)n[nH]1 | -18 | . | 1 | -8 | i | 11
Nc1ccc2nc(-c3ccccc3)cnc2c1 | 3 | 7 | -12 | -14 | + | -7
N#CC(C#N)=C1C=CC=CN1/C(=C\c1ccco1)C(=O)c1ccc(Cl)cc1 | 11 | -18 | 2 | 87* | ? | -20
CCC(C)(C)c1ccc(OCCCC[n+]2cccc(C)c2)c(C(C)(C)CC)c1 | -2 | ? | 2 | 23* | ? | -10
Cc1cccn2cc(COc3cccc([N+](=O)[O-])c3)nc12 | 1 | 17 | 0 | -11 | i | 4
Cn1cnc([N+](=O)[O-])c1Oc1cccc2ccccc12 | 7 | 1 | -9 | 13 | i | -4
COC(=O)[C@@]1(Cc2ccccc2)[C@H]2C(=O)N(C)C(=O)[C@H]2[C@H]2CN=C(SCC3CC3)N21 | 1 | 1 | -1 | -3 | i | 12
O=C1/C(=C/c2ccco2)CCC1C1CCCC1 (centres undefined) | 1 | -6 | -2 | 3 | i | -5
O=c1[nH]c(N2CCN(c3ccccc3)CC2)nc2c1CCCC2 | 8 | 2 | 0 | 0 | i | 55*
CCN(Cc1cnn(C)c1)C(=O)C1CCC(=O)N(CCc2ccc(OC)cc2)C1 (centres undefined) | 4 | 10 | -1 | 10 | i | -2
Cc1cc(-n2c(C)cc(C(=O)COc3ccc4ccc(=O)oc4c3)c2C)no1 | 0 | -20 | 0 | 1 | . | 70*
CCc1ccc(C(=O)Nc2cc(C)on2)o1 | -1 | 9 | 0 | 1 | i | 0
COc1ccc(NC(=O)c2cccc3c(-c4cnn(C)c4)coc23)cc1 | 6 | . | . | -1 | i | 44
COc1ccc(OC)c(C(C)NC(C)=O)c1 (centres undefined) | 1 | 1 | -1 | 7 | + | 4
CN(C)c1ccc(/C=C2\C(=N)N3N=C(CC(=O)N4CCCCC4)SC3=NC2=O)cc1 | -10 | 16 | -3 | 0 | + | -7
CCOc1cccc2sc(N(CCCN(C)C)C(=O)c3ccc(S(=O)(=O)N4CCc5ccccc5C4)cc3)nc12 | -20 | 32 | -2 | 19 | ? | -13
COC(=O)c1ccc(CNC(=O)CSC2=NCCS2)cc1 | 0 | -1 | 0 | -3 | i | -5
CCOC(=O)c1c(C)[nH]c(C(=O)COC(=O)c2[nH]c(C)c(C(C)=O)c2C)c1C | 3 | -5 | -3 | 0 | + | -10
CCCCn1c(N)c(N(CCOC)C(=O)c2cc(S(=O)(=O)N3CCOCC3)ccc2F)c(=O)[nH]c1=O | 5 | -6 | 4 | 12 | i | -4
CCN1/C(=C/C(C)=C/c2sc3ccccc3[n+]2CC)Sc2ccccc21 | -13 | 134* | 28 | 14 | ? | -30
SMILES | sPLA2-III inh | Rtt109 HAT inh | DAGLB inh | ABHD5-PLIN5 inh | Myeloid diff 2 | Cardio protect
CNC(=O)c1ccc(NC(=O)CC23CC4CC(CC(C4)C2)C3)cc1 | 9 | 7 | -1 | -2 | i | -1
Cc1ccc(NC(=O)COC(=O)CCC(=O)c2cccs2)c(C)c1 | -5 | -5 | -1 | 2 | + | 1
CN(CC(=O)NCCc1ccc(S(N)(=O)=O)cc1)S(=O)(=O)c1cccc2nsnc12 | -1 | 10 | -5 | 13 | + | 2
C=CCN1C(=O)[C@@H]2Cc3c([nH]c4ccccc34)C(c3cc(OC)c(OC)c(OC)c3)N2C1=S (some centres undefined) | -19 | 5 | -5 | 2 | + | -4
CCOc1ccc(N=C(C)c2ccccc2O)cc1 | 7 | 13 | 3 | -7 | + | 3
Cc1ccn2c(CN3CCOCC3)c(-c3ccccc3)nc2c1 | -4 | -16 | 0 | 5 | i | 11
C(C#CCCCCCCCCC[n+]1ccccc1)#CCCCCCCCCC[n+]1ccccc1 | -12 | ? | 2 | 33* | ? | -20
Cc1ccccc1C(=O)NCC(=O)OC(C)C(=O)Nc1ccnn1C(C)C (centres undefined) | 4 | 0 | 1 | 7 | i | 11
Cc1ccc(C(=O)NCC(=O)OCC(=O)NC(C)C2CC3CCC2C3)cc1 (centres undefined) | -4 | 51* | -2 | 10 | i | -8
COc1cccc(CC2(CO)CCCN(Cc3[nH]c4ccc(C)cc4c3C)C2)c1 (centres undefined) | -25 | 8 | 1 | 11 | i | -15
COc1cc(/C=C(\C#N)C(=O)Nc2ccccc2F)ccc1OCCN1CCOCC1 | -17 | 9 | 0 | -8 | i | 67*
O=C(CSc1nnc(-c2cccnc2)n1Cc1ccco1)c1ccccc1 | -31 | -13 | -1 | 11 | i | 50*
CC(=O)Nc1ccc(NS(=O)(=O)c2cc(-c3n[nH]c(=O)c4ccccc34)ccc2C)cc1 | -13 | 1 | 1 | 3 | i | 56*
CCCCn1nnnc1C1(C)CCC(=O)N1Cc1cccs1 (centres undefined) | 1 | . | . | 11 | i | .
Cc1cccc(NC(=O)c2nc[nH]c2C(=O)NCCCCNC(=O)c2[nH]cnc2C(=O)Nc2cccc(C)c2)c1 | 1 | -8 | -3 | -5 | i | 56*
O=C(CN1CCC(O)CC1)N1c2ccccc2C=Cc2ccccc21 | -2 | -1 | 2 | 3 | i | 3
C[C@@H]1CN([C@@H](C)CO)C(=O)c2cc(NC(=O)Nc3ccccc3)ccc2O[C@H]1CN(C)C(=O)Nc1cccc2ccccc12 | . | 0 | 0 | 5 | i | 90*
O=C(OC1CCCCC1)c1cc2ccccc2oc1=O | -5 | 16 | -3 | -3 | i | -4
Cc1ccc(S(=O)(=O)Cc2ccc(C(=O)N3CCc4ccccc4C3)o2)cc1 | -7 | -3 | 4 | -6 | i | 10
